Read-out in experiment [1]: Intercellular Adhesion Molecule 1 (ICAM1), ICAM1 (gene 3383)
The experiment is described as follows: BSK_3C_ICAM1: BioMAP Diversity Plus: 3C Assay for Intercellular Adhesion Molecule 1 (ICAM1) Biomarker Activity (AID 2283003). Particulars: primary human endothelial cells (HUVEC); actives raise or lower the signal. The essentials:
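Chemicals are dosed onto primary human umbilical vein endothelium (3C system). After 24 h, ICAM-1 is measured by ELISA, and responses are fitted bidirectionally relative to DMSO.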

Experiment [2] concerns the target Retinoic acid receptor alpha (Homo sapiens) (UniProt P10276). Put plainly: ATG_RARa_TRANS: Attagene TRANS-FACTORIAL HepG2 Assay for human Retinoic Acid Receptor alpha (RARa) (AID 2283005; active = hit-call score of the fitted dose curve at least 0.9, where 1 is the maximum). The essentials: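 HepG2 cells transiently transfected with multiple reporter units expressing chimeric RARα-GAL4 fusion, with GAL4-UAS-driven reporters. After 24 h compound exposure, reporter mRNA induction quantified by RT-PCR and capillary electrophoresis with fluorescent labeling; gain-of-signal fitted relative to DMSO control.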

Experiment [3] in a line: BSK_3C_Proliferation: Cell Proliferation Assessment in the BioMAP Diversity Plus: 3C Assay (AID 2283006). Conditions: primary human endothelial cells (HUVEC). The procedure, abridged: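 Cells (human umbilical vein endothelial, sub-confluent) receive test chemical; after 48 h they are fixed in 10% trichloroacetic acid, stained with 0.1% SRB and read at 560 nm. Activity is referenced to DMSO, fitting increases and decreases.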

Experiment [4] has as its target Peroxisome proliferator-activated receptor gamma (Homo sapiens) (UniProt P37231). Put plainly: ATG_PPARg_TRANS: Attagene TRANS-FACTORIAL HepG2 Assay for human Peroxisome Proliferator-activated Receptor-gamma (PPARg) (AID 2283007; active = hit-call score of the fitted dose curve at least 0.9, where 1 is the maximum). The essentials:
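Human hepatoma HepG2, transient MRTU transfection, 24 h treatment. mRNA reporter signal by RT-PCR plus capillary electrophoresis, fluorescence detection; fitted for increase over DMSO negative control.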

The target of experiment [5] is human Retinoic Acid Receptor gamma (RARg), RARG (gene 5916) (UniProt P13631). The experiment is described as follows: ATG_RARg_TRANS: Attagene TRANS-FACTORIAL HepG2 Assay for human Retinoic Acid Receptor gamma (RARg) (AID 2283009; active = hit-call score of the fitted dose curve at least 0.9, where 1 is the maximum). The procedure, abridged:
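TRANS format measured activity of exogenous NR-GAL4 fusion (RARg) in transfected HepG2 liver cells after 24 h dosing. Induced reporter RNA was detected by RT-PCR/capillary electrophoresis fluorescence, analysed in the positive direction against DMSO.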

Experiment [6] concerns the target human RAR-related Orphan Receptor gamma (RORg), RORC (gene 6097) (UniProt P51449). Put plainly: ATG_RORg_TRANS: Attagene TRANS-FACTORIAL HepG2 Assay for human RAR-related Orphan Receptor gamma (RORg) (AID 2283011; active = hit-call score of the fitted dose curve at least 0.9, where 1 is the maximum). The essentials:
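Reporter transcripts from a transfected RORg-GAL4 chimera in HepG2 cells were quantified 24 h after dosing by RT-PCR, 6-FAM labelling, HpaI digestion and capillary electrophoresis; increases over DMSO baseline were fitted.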

Experiment [7] deals with Retinoic acid receptor RXR-alpha (Homo sapiens) (UniProt P19793). Put plainly: ATG_RXRa_TRANS: Attagene TRANS-FACTORIAL HepG2 Assay for human Retinoid X Receptor alpha (RXRa) (AID 2283012; active = hit-call score of the fitted dose curve at least 0.9, where 1 is the maximum). The essentials: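 Measures exogenous chimeric NR-GAL4 activity in transfected HepG2 liver cells after 24 h of dosing. Induced reporter mRNA was detected by RT-PCR with capillary electrophoresis, and gain of signal was analysed against DMSO.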

In experiment [8] the target is human Retinoid X Receptor beta (RXRb), RXRB (gene 6257) (UniProt P28702). The experiment is described as follows: ATG_RXRb_TRANS: Attagene TRANS-FACTORIAL HepG2 Assay for human Retinoid X Receptor beta (RXRb) (AID 2283013; active = hit-call score of the fitted dose curve at least 0.9, where 1 is the maximum). The essentials: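 Chimeric receptor-Gal4 activity was assessed in transiently transfected human HepG2 cells after 24 h exposure. Transcripts from GAL4-UAS reporters were quantified by fluorescent RT-PCR and capillary electrophoresis, with DMSO as negative control and baseline.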

Experiment [9] has as its target human Thyroid Receptor alpha (THRa1), THRA (gene 7067) (UniProt P10827). Put plainly: ATG_THRa1_TRANS: Attagene TRANS-FACTORIAL HepG2 Assay for human Thyroid Receptor alpha (THRa1) (AID 2283014; active = hit-call score of the fitted dose curve at least 0.9, where 1 is the maximum). The procedure, abridged:
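Transcripts from GAL4-UAS-driven reporters, measured after 24 h compound exposure by RT-PCR plus capillary electrophoresis of 6-FAM-labeled fragments, were fitted for gain of signal relative to DMSO. Cells: transiently transfected HepG2 expressing NR-Gal4 chimeras.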

Read-out in experiment [10]: Interleukin-1 alpha (IL1a), IL1A (gene 3552)
The experiment is described as follows: BSK_BE3C_IL1a: BioMAP Diversity Plus: BE3C Assay for Interleukin-1 alpha (IL1a) Biomarker Activity (AID 2283016). Particulars: primary human bronchial epithelial cells; actives raise or lower the signal. The procedure, abridged: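 Signal from IL-1a ELISA, taken 24 h after chemical dosing of human bronchial epithelial cells, is compared with DMSO as baseline using bidirectional curve fitting.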

Read-out in experiment [11]: Monocyte Chemoattractant Protein-1 (MCP1), CCL2 (gene 6347)
Put plainly: BSK_3C_MCP1: BioMAP Diversity Plus: 3C Assay for Monocyte Chemoattractant Protein-1 (MCP1) Biomarker Activity (AID 2283017). Particulars: primary human endothelial cells (HUVEC); actives raise or lower the signal. The essentials: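 MCP-1 was measured by ELISA 24 h after dosing in primary HUVEC 3C cultures and fitted in both directions relative to DMSO; cytotoxicity was checked by SRB total-protein staining in parallel wells.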

Read-out in experiment [12]: Human Leukocyte Antigen - DR isotype (HLADR), HLA-DRA (gene 3122)
The experiment is described as follows: BSK_3C_HLADR: BioMAP Diversity Plus: 3C Assay for Human Leukocyte Antigen - DR isotype (HLADR) Biomarker Activity (AID 2283019).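 For outcome: ELISA of cell-surface HLA-DR on HUVEC 24 h after dosing.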 Conditions: primary human endothelial cells (HUVEC); actives raise or lower the signal. The essentials: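 Bidirectional fitting against DMSO was applied to the HLA-DR ELISA signal from human umbilical vein endothelial cells, 24 h post-dose. Cytotoxicity came from parallel SRB total-protein staining; 3C proliferation was counted by SRB at 48 h.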

Read-out in experiment [13]: Interleukin-8 (IL8), CXCL8 (gene 3576)
The experiment is described as follows: BSK_3C_IL8: BioMAP Diversity Plus: 3C Assay for Interleukin-8 (IL8) Biomarker Activity (AID 2283020). Particulars: primary human endothelial cells (HUVEC); actives raise or lower the signal. The essentials: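 Endothelial primary cells of human umbilical vein origin are dosed with chemical; after 24 h the IL-8 biomarker is measured by ELISA, and concentration–response is fitted in both directions versus DMSO.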

Read-out in experiment [14]: Monokine induced gamma interferon (MIG), CXCL9 (gene 4283)
The experiment is described as follows: BSK_3C_MIG: BioMAP Diversity Plus: 3C Assay for Monokine induced gamma interferon (MIG) Biomarker Activity (AID 2283021). Conditions: primary human endothelial cells (HUVEC); actives raise or lower the signal. The procedure, abridged: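 Endothelial primary cells (human umbilical vein) are dosed with test chemical in the 3C system. MIG levels are measured by ELISA at 24 h and fitted in both directions relative to DMSO.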

For experiment [15], the target named is human Retinoic Acid Receptor beta (RARb), RARB (gene 5915) (UniProt P10826). Put plainly: ATG_RARb_TRANS: Attagene TRANS-FACTORIAL HepG2 Assay for human Retinoic Acid Receptor beta (AID 2283004; active = hit-call score of the fitted dose curve at least 0.9, where 1 is the maximum). The procedure, abridged: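 Induction of reporter mRNA from a chimeric RARb-Gal4 construct was measured by RT-PCR, FAM labelling, HpaI digestion and capillary electrophoresis. Measurements followed 24 h compound treatment of transiently transfected human HepG2 liver cells, with DMSO as baseline.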

The target in experiment [16] is Nuclear receptor subfamily 1 group I member 2 (Homo sapiens) (UniProt O75469). Put plainly: ATG_PXR_TRANS: Attagene TRANS-FACTORIAL HepG2 Assay for human Pregnane X Receptor (PXR) (AID 2283008; active = hit-call score of the fitted dose curve at least 0.9, where 1 is the maximum). The procedure, abridged:
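Trans-factorial format: exogenous NR-Gal4 fusion activity, not endogenous factor, in transfected human HepG2 liver cells. After 24 h dosing, RNA isolated, reverse-transcribed, amplified and resolved by capillary electrophoresis; induction scored versus DMSO.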

In experiment [17] the target is human RAR-related Orphan Receptor beta (RORb), RORB (gene 6096) (UniProt Q92753). Put plainly: ATG_RORb_TRANS: Attagene TRANS-FACTORIAL HepG2 Assay for human RAR-related Orphan Receptor beta (RORb) (AID 2283010; active = hit-call score of the fitted dose curve at least 0.9, where 1 is the maximum). The procedure, abridged: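 Transfect HepG2 with multiple GAL4-UAS reporter transcription units; dose chemicals for 24 h; isolate RNA, reverse-transcribe and PCR-amplify reporter sequences; label, digest and resolve fragments by capillary electrophoresis; fit increases relative to DMSO.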

Read-out in experiment [18]: E-selectin (Homo sapiens) (UniProt P16581)
The experiment is described as follows: BSK_3C_Eselectin: BioMAP Diversity Plus: 3C Assay for Eselectin Biomarker Activity (AID 2283015).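 Note: cell surface E-selectin protein quantified by ELISA 24 h after dosing.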 Conditions: primary human endothelial cells (HUVEC); actives raise or lower the signal. The procedure, abridged:
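E-selectin ELISA readout, fitted bidirectionally relative to DMSO, taken 24 h post-dosing in HUVEC cultures of the 3C system. Overt cytotoxicity tracked with sulforhodamine B staining of parallel wells.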

Read-out in experiment [19]: Monocyte Chemoattractant Protein-1 (MCP1), CCL2 (gene 6347)
Put plainly: BSK_4H_MCP1: BioMAP Diversity Plus: 4H Assay for Monocyte Chemoattractant Protein-1 (MCP1) Biomarker Activity (AID 2283018). Particulars: primary human endothelial cells (HUVEC); actives raise or lower the signal. The essentials: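 Endothelial cells from umbilical vein were treated with test chemical, then after 24 h MCP-1 levels were quantified by ELISA; endpoint values came from bidirectional fitting with DMSO as baseline of activity.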

Records with an inconclusive call do not appear. Calls of active or inactive are those of the source. Rule for the calls, unless noted: active = hit-call score of the fitted dose curve at least 0.9, where 1 is the maximum; inactive = score below 0.9.

The term AC50 denotes the concentration at which the activity in the assay is half-maximal.

Sequence of human RAR-related Orphan Receptor beta (RORb), RORB (gene 6096) (Q92753 whole entry, looked up, the tested form may be a part): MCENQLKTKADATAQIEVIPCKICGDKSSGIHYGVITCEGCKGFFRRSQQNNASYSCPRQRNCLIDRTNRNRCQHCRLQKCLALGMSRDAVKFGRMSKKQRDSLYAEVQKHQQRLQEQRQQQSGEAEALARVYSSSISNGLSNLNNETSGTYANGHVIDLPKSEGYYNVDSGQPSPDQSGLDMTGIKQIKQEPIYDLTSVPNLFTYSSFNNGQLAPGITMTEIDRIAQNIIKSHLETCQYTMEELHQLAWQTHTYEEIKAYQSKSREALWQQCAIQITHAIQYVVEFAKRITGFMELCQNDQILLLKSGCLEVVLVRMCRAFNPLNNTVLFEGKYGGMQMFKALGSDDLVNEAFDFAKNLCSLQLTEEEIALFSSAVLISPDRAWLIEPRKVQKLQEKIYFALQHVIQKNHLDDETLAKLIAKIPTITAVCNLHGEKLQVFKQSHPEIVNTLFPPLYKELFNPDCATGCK
Sequence of E-selectin (Homo sapiens) (P16581 whole entry, looked up): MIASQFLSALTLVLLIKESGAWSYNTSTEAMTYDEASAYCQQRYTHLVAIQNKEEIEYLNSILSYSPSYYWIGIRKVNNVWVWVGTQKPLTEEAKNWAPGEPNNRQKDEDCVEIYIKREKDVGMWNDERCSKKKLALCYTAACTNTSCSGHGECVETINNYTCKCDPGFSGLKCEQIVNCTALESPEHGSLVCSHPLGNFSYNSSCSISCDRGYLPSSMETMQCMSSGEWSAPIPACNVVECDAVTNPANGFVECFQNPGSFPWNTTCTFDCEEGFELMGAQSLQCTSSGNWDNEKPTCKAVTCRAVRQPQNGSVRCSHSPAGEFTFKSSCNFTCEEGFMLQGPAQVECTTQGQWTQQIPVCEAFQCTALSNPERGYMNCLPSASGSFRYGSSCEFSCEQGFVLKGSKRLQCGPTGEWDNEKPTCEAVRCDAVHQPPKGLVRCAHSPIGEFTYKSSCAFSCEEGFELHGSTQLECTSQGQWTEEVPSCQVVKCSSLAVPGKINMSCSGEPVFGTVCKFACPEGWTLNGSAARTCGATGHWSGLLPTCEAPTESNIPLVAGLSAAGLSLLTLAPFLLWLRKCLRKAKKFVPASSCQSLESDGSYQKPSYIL
Sequence of human Thyroid Receptor alpha (THRa1), THRA (gene 7067) (P10827 whole entry, looked up, the tested form may be a part): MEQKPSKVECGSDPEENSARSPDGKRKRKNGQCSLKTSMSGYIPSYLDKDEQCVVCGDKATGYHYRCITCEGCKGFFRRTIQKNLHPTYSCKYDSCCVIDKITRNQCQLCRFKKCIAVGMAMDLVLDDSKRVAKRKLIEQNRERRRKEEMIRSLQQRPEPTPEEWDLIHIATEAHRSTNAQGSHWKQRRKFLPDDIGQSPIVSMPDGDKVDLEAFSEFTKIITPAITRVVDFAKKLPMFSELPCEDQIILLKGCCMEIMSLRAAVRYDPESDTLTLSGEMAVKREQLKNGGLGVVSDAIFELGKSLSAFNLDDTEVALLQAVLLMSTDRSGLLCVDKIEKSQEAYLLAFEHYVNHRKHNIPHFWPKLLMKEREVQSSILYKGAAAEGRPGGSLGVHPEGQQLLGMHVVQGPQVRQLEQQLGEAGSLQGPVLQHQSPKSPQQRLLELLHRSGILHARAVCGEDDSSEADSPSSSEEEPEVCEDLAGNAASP
Sequence of human RAR-related Orphan Receptor gamma (RORg), RORC (gene 6097) (P51449 whole entry, looked up, the tested form may be a part): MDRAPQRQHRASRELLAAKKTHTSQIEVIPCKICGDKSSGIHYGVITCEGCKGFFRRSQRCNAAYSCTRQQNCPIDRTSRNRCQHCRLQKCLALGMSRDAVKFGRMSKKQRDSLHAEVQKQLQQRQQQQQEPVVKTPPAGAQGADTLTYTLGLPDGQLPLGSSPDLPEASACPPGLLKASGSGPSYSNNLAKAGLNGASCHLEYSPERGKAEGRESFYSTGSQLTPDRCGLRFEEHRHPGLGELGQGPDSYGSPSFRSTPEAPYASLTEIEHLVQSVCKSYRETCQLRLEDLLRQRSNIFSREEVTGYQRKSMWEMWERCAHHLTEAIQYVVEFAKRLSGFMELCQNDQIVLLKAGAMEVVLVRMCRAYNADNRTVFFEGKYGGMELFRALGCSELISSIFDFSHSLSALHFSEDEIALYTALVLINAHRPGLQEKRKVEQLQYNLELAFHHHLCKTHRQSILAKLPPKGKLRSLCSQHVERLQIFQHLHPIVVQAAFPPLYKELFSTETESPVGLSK
Sequence of human Retinoid X Receptor beta (RXRb), RXRB (gene 6257) (P28702 whole entry, looked up, the tested form may be a part): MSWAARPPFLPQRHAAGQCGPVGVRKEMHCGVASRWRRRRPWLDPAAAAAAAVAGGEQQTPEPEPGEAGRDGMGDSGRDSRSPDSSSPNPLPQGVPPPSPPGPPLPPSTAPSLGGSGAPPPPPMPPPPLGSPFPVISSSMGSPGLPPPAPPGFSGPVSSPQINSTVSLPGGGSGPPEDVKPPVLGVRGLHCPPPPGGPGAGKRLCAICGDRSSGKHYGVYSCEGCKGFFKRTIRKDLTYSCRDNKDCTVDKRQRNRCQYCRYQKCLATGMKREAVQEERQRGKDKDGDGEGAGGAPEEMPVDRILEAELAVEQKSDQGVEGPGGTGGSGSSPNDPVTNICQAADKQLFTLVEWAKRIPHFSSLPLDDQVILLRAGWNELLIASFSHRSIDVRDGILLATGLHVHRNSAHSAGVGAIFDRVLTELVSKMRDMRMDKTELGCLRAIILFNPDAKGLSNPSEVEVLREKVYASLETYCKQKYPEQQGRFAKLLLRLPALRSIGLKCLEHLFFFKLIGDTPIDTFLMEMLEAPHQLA
Sequence of Nuclear receptor subfamily 1 group I member 2 (Homo sapiens) (O75469 whole entry, looked up, the tested form may be a part): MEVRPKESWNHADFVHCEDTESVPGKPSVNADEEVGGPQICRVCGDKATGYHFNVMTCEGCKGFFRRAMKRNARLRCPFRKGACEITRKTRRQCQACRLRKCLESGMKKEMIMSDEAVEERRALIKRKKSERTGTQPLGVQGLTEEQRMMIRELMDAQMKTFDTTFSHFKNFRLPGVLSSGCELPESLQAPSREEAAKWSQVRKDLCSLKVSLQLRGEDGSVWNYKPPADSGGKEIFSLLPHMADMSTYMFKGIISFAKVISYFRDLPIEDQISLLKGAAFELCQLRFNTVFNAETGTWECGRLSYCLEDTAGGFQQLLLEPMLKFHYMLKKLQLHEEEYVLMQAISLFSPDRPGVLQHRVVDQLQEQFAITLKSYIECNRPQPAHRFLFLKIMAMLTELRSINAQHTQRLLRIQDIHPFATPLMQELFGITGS
Sequence of Retinoic acid receptor RXR-alpha (Homo sapiens) (P19793 whole entry, looked up, the tested form may be a part): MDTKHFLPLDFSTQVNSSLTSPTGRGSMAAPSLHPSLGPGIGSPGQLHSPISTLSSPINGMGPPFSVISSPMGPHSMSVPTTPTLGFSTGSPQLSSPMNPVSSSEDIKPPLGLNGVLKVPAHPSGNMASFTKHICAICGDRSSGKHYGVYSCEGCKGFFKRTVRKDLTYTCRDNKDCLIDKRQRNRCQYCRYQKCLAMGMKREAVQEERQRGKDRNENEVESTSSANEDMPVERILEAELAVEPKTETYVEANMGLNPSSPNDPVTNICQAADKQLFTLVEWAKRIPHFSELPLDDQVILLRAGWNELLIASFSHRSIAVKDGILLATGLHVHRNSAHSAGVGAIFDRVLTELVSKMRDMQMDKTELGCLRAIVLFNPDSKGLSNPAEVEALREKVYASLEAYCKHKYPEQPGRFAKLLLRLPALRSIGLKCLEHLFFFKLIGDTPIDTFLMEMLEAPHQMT
Sequence of Retinoic acid receptor alpha (Homo sapiens) (P10276 whole entry, looked up, the tested form may be a part): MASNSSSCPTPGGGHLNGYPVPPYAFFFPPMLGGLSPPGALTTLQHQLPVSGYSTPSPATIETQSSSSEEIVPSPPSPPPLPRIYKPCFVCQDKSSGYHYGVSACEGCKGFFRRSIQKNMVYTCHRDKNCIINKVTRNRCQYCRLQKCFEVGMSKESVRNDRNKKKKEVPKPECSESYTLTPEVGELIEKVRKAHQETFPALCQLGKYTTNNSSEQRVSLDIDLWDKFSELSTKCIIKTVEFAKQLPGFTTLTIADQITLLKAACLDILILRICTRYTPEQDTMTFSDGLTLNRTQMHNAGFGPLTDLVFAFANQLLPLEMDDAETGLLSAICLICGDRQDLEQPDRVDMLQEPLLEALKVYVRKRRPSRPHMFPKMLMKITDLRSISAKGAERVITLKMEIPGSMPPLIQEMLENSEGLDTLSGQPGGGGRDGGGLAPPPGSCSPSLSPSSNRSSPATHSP
Sequence of Peroxisome proliferator-activated receptor gamma (Homo sapiens) (P37231 whole entry, looked up): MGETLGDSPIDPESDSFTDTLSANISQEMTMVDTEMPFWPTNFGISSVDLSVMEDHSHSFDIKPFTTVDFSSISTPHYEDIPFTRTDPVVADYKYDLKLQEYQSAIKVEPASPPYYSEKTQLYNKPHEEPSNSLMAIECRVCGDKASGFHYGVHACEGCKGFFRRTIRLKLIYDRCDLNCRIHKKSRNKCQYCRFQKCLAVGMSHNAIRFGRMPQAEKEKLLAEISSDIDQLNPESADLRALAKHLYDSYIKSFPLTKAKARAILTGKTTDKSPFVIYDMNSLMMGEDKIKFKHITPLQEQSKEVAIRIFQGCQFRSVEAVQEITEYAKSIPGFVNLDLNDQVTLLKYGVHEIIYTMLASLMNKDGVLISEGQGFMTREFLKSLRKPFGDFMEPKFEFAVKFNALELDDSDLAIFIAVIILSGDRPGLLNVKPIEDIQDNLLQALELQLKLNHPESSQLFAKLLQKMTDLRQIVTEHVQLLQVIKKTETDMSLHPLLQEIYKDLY
Sequence of human Retinoic Acid Receptor beta (RARb), RARB (gene 5915) (P10826 whole entry, looked up, the tested form may be a part): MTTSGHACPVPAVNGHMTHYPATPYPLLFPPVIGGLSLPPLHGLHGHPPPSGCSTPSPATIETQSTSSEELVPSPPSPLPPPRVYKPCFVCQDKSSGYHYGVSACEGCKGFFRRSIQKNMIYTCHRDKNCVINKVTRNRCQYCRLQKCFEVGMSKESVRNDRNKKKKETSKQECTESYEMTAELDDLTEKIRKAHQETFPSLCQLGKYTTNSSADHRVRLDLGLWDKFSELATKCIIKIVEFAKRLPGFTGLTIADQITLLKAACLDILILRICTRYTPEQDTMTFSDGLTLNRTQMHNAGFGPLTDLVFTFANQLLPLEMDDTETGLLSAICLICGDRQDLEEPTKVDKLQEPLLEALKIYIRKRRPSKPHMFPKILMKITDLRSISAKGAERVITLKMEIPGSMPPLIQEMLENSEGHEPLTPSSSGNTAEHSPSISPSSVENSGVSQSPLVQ

In the case of `CCCCCCCC/C=C\CCCCCCCC(=O)OC[C@@H](O)[C@H]1OC[C@H](O)[C@H]1O`, the result in experiment [1], in experiment [2], in experiment [3], in [4], in [5] and in [6] was inactive. The call in experiment [7], in [8], in experiment [9], in experiment [10], in [11] and in [12] was inactive. Besides, the outcome in experiment [13] and in experiment [14] was inactive.

`CC(C)CCCCCCOC(=O)C1CCCCC1C(=O)OCCCCCCC(C)C` (configuration not stated): the outcome in experiment [1], in experiment [15], in [3], in [17], in experiment [9] and in experiment [10] was inactive. Also, the outcome in experiment [11], in experiment [12], in [13] and in experiment [14] was inactive. Moreover, the AC50 in [16] is 1.37 µM (active).

As for `CC(C)C(=O)Nc1ccc([N+](=O)[O-])c(C(F)(F)F)c1`, the result in experiment [1], in experiment [3], in experiment [7], in [18], in [11] and in [13] was inactive. Besides, the result in [14] was inactive. Besides, the AC50 was 6.92 µM (active) in experiment [16], 13.3 µM (active) in experiment [8], 100 µM (active) in experiment [9] and 34.1 µM (active) in [12].

In the case of `CC(C)CC(C)O` (configuration not stated), the outcome in experiment [1], in [2], in experiment [3], in [11], in experiment [19] and in experiment [12] was inactive. Besides, the outcome in [13] and in experiment [14] was inactive.

On to `C=CN1CCCC1=O`, for which the result in experiment [1], in experiment [3], in experiment [7], in [18], in experiment [11] and in [12] was inactive. Moreover, the result in experiment [13] and in experiment [14] was inactive.

As to `COS(C)(=O)=O`, the result in [1], in experiment [3], in experiment [17], in experiment [6], in [7] and in experiment [8] was inactive. Further, the result in experiment [18], in [11], in experiment [19], in experiment [12], in experiment [13] and in [14] was inactive.

Consider `CCCCCCOC(=O)CC(CC(=O)OCCCCCC)(OC(=O)CCC)C(=O)OCCCCCC`, for which the result in experiment [1], in experiment [3], in experiment [4], in experiment [16], in [17] and in experiment [6] was inactive. For the same compound, the result in experiment [7], in experiment [18], in experiment [10], in [11], in experiment [19] and in experiment [12] was inactive. Besides, the outcome in experiment [13] and in [14] was inactive.

As to `OC(Cn1cncn1)(Cn1cncn1)c1ccc(F)cc1F`, the outcome in experiment [1], in [3], in [16], in experiment [8], in [9] and in experiment [18] was inactive. Besides, the outcome in experiment [11], in [19], in [12], in experiment [13] and in experiment [14] was inactive.

On to `OCCOCCOCCO`, for which the outcome in experiment [1], in experiment [3], in experiment [7], in experiment [8], in experiment [18] and in experiment [10] was inactive. Also, the outcome in experiment [11], in experiment [12] and in [14] was inactive.

Turning to `CC1(C)C(=O)N(Cl)C(=O)N1Cl`, the outcome in experiment [1], in [3], in experiment [6], in experiment [18], in [10] and in experiment [11] was inactive. Besides, the result in [12], in [13] and in experiment [14] was inactive.

For the origin of these results see PubChem BioAssay (EPA / NIEHS).
